Data from PubChem BioAssay AID485314 (National Center for Advancing Translational Sciences (NCATS), 2010).
The whole screen tested about 340,000 compounds, of which about 4,500 (1.3%) were called active. Not shown: some 5% with an inconclusive outcome. Calls follow the shape of the dose curve; as a rule, active = well fitted inhibition curve with a large enough effect; inconclusive = small, poorly fitted or top-dose-only effect, or another doubt; inactive = no such curve, though single readings can be large or run the other way. For the sample, actives were picked, then their nearest neighbours and some compounds at random.

molecular target: DNA polymerase beta (Homo sapiens) (UniProt P06746); assay: qHTS Assay for Inhibitors of DNA Polymerase Beta; conditions: Pol beta primer extension/strand displacement, fluorescence kinetic; series mostly up to 114 µM
Method in brief: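 10 nM enzyme + cpd, 15 min RT; start with substrate 50 nM final; read 0 min and after 10 min RT. Corrected, normalized data; 4-parameter Hill curve fit.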
Potency is read from the fitted curve at half-maximal effect.

Potency, active:
Cc1cc(C(=O)OCC(=O)NCc2ccco2)c(C)n1-c1ccccc1 22.4 µM
CCOc1ccc(-n2c(O)c(/C=N/Nc3nnc(C)c(=O)[nH]3)c3ccccc3c2=O)cc1 56.2 µM
Nc1[nH]c(=S)nc2nc(-c3ccccc3)c(-c3ccccc3)nc12 22.4 µM
CCc1ccc2nc3sc(C(=O)Nc4nnc(CC)s4)c(N)c3cc2c1 25.1 µM
COc1ccccc1C(=O)N/C(=C/c1ccco1)C(=O)Nc1ccc(C(=O)O)cc1 50.1 µM
O=C(CC1N=C2c3ccccc3N=C(SCc3ccccc3Cl)N2C1=O)NCc1ccco1 (stereo not drawn) 12.6 µM
O=c1[nH]c2ccccc2n2c(-c3ccccc3)nnc12 39.8 µM
COc1ccc(OCC(=O)Nc2nnc(-c3ccco3)s2)cc1 17.8 µM
O=C(COc1ccccc1)OCc1cc(=O)n2nc(-c3cccs3)sc2n1 31.6 µM
Cc1cnc(C(=O)N2CCCC(C(=O)c3ccc(C(F)(F)F)cc3)C2)cn1 (stereo not drawn) 14.1 µM
COc1cc(/C=C2/SC(=S)N(Cc3ccccc3)C2=O)cc(OC)c1O 14.1 µM
CC(=O)Nc1ccc(Nc2c3ccccc3nc3ccccc23)cc1 17.8 µM
O=C(N/N=C/C=C/c1ccco1)c1cccs1 25.1 µM

Potency, inactive:
CCCN1C(=O)C(O)(CC(=O)c2ccc(CC)cc2)c2cc(Br)ccc21 (stereo not drawn)
CCOc1ccc2[nH]c(=O)c(CN(CCCO)S(=O)(=O)c3ccc(F)cc3)cc2c1
Cc1ccc(-c2nc3cccc(C)n3c2Nc2ccc3c(c2)OCCO3)cc1
COc1ccccc1NC(=O)COC(=O)Cc1ccc(S(=O)(=O)N2CCCCC2)s1
COc1ccc(C)cc1NC(=O)C(=O)NCCc1sc(-c2cccc(C)c2)nc1C
Brc1ccc2c(c1)NC(c1cccnc1)=NC(c1ccccc1)=N2
COc1cc(NC(=O)CN2CCN(S(=O)(=O)c3ccc(Br)cc3)CC2)cc(OC)c1
COc1ccc(CC(=O)Nc2nnc3n2CCS3)cc1OC
COC(=O)c1ccc(NC(=O)CSc2n[nH]c(-c3ccccc3)n2)cc1
COc1cc2ccccc2cc1C(=O)Nc1cccc(-c2nc3ccccc3o2)c1
O=C(CC(c1ccccc1)c1cc(Cl)ccc1O)NCCN1CCOCC1 (stereo not drawn)
CC(=O)c1ccc(NC(=O)CSc2nc(-c3ccccc3F)nc3c2c(=O)n(C)c(=O)n3C)cc1
Cc1cccc(Cn2c(CN3CCC(C(=O)NCc4ccccc4Cl)CC3)cc3ccccc32)c1
CC(C)C(c1nnnn1C1CCCCC1)N1CCN(C(=O)c2ccco2)CC1 (stereo not drawn)
CN(Cc1ccccc1)S(=O)(=O)c1ccc(F)c(C(=O)Nc2cccc(Cl)c2Cl)c1
O=C(CSc1nc2ccc(Nc3nc(N4CCOCC4)nc(N4CCOCC4)n3)cc2s1)NCc1ccco1
Cc1ccc(NC(=O)COc2ccc(/C=N\NC(=O)c3cccnc3)cc2)cc1C
O=[N+]([O-])c1cc(-c2nc(-c3ccccc3)no2)ccc1NCc1ccco1
CCc1ccc(NC(=O)Cn2c(=O)n(CCC(=O)NCc3ccc4c(c3)OCO4)c(=O)c3ccccc32)cc1
CCC(=O)N1CCc2cc(S(=O)(=O)NC(CC(C)C)C(=O)NCCc3cccc(C)c3)ccc21 (stereo not drawn)
O=C(CSc1nc2ccccc2nc1Cc1ccccc1)N1CCCCC1
O=C(Nc1nnc(Cc2ccc(Cl)cc2)s1)c1ccncc1
Cc1ccc(OCC(=O)Nc2ccc(Cl)c(-c3nc4ccccc4[nH]3)c2)cc1C
COc1cc2nc(NCC(C)c3ccccc3)n3nc(-c4ccccc4)nc3c2cc1OC (stereo not drawn)
Cc1ccc(C2c3[nH]c4ccccc4c3CCN2C(=O)c2cccc(C)c2)cc1 (stereo not drawn)
Cc1cccc(-c2nc(SCc3ccc(Br)cc3)n3[nH]c(=O)cc3n2)c1
O=C(COC(=O)CNC(=O)c1ccco1)Nc1ccc(F)cc1
CCOC(=O)C1CCN(c2ncnc3c2c(-c2ccccc2)cn3-c2cccc(C)c2)CC1
COc1cccc(S(=O)(=O)NCc2ccc(C(=O)NCc3ccccn3)cc2)c1
COc1ccccc1CCNC(=O)c1cccn1-c1nnc(N2CCCCC2)s1
Cc1ccccc1-c1nc(CS(=O)(=O)CC(=O)Nc2cc(Cl)cc(Cl)c2)c(C)o1
CC(C)c1ccc(S(=O)(=O)Nc2ccc(O)c(Sc3nc4ccccc4s3)c2)cc1
CC(C)(C)c1ccc(C(=O)Nc2ccc3c(c2)CCCN3C(=O)c2cccs2)cc1
COc1ccc(Cl)cc1-n1c(CCC(=O)O)ccc1-c1ccc(C)cc1
O=C(CCCCCN1C(=O)c2cccc3cccc(c23)C1=O)NCc1ccco1
CCS(=O)(=O)C1=NSC2=NC(=O)/C(=C\c3cc(C)n(-c4cccc(OC)c4)c3C)C(=N)N21
CCOC(=O)c1c(NC(=S)NC(=O)/C=C/c2cccs2)sc(C)c1C
CCOC(=O)CCc1c(C)c2ccc(OCc3nn[nH]n3)c(C)c2oc1=O
CCc1ccccc1N(C)C(=O)C1CCCN(c2ncnc3onc(-c4ccc(F)cc4)c23)C1 (stereo not drawn)
CCOC(=O)c1c(NC(=O)c2ccc(S(=O)(=O)N3CCCC(C)C3)cc2)sc2c1CCN(C(C)C)C2 (stereo not drawn)
Cc1cc(/C=C2/SC(=O)N(CC(=O)N3CCCC3)C2=O)c(C)n1C
CCOc1cccc(CC(=O)N2CCc3c([nH]c4ccccc34)C2c2ccc(OC)cc2)c1OCC (stereo not drawn)
COc1ccc(OCC(=O)Nc2ccc(NC(=O)c3ccco3)c(C)c2)cc1
COc1ccccc1-c1cc2nc(C)c(CCC(=O)O)c(C)n2n1
CC(C)(C)C(=O)CSc1nc2ccccc2o1
O=C(Nc1nnc(C2CC(=O)N(c3ccc(Cl)cc3)C2)s1)c1ccco1 (stereo not drawn)
COC(=O)CCCC1=CC2=CC(=O)C(C)(OC(=O)c3cccs3)C(=O)C2=CN1CC(C)C (stereo not drawn)
CC1(C)N=C(SCc2ccccc2Cl)c2ccccc2N1
Cc1cccc(NC(=O)c2ccc(F)c(S(=O)(=O)N(C)C3CCCCC3)c2)c1
O=C(Nc1ccc(S(=O)(=O)Nc2nccs2)cc1)c1cc(=O)[nH]c2ccccc12
